Assay results from PubChem BioAssay AID588720 (NMMLSC, 2011).
Potency and affinity values are given separately.

Molecular target: Beta-adrenergic receptor kinase 1 (Homo sapiens) (UniProt P25098)
Test: GRK2 inhibitors displacing RNA aptamer, dose response, biochemical, flow cytometry beads, FAM-aptamer, powder set 1 (AID 588720)
Conditions: biotinylated GRK2 beads, FAM-aptamer displacement; series mostly up to 100 µM; aptamer binding inhibition: at the top concentration;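 active = good curve fit with EC50 under 10 µM, EC50 error below a tenth of EC50, span above a set limit; inactive = the rest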

Sequence of Beta-adrenergic receptor kinase 1 (Homo sapiens) (P25098 whole entry, looked up): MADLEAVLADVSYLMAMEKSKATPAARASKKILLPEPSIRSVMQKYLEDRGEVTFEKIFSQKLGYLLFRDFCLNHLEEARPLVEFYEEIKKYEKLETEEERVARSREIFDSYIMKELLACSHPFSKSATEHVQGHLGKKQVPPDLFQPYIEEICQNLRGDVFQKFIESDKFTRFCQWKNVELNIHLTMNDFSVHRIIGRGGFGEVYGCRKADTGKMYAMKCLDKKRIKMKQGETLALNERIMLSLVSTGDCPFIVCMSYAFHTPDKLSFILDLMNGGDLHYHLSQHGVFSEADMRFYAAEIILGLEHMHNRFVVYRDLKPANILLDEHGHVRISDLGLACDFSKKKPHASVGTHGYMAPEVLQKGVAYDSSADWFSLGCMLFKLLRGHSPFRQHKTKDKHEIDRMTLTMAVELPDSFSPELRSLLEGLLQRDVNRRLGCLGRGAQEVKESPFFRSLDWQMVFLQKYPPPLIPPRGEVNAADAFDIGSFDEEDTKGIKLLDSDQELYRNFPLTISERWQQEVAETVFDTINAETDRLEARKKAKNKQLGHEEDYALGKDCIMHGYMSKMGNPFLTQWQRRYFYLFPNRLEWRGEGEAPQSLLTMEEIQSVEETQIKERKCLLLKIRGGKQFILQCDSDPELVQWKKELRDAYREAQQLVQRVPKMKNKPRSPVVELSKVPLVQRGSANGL

Aptamer binding inhibition, inactive:
CC(=O)N1CCN(Cc2nc3cc(Cl)ccc3c(=O)[nH]2)CC1 0.161%
O=C(CN1CCc2ccccc21)NC(=O)NCc1ccccc1 -0.704%
Cc1cc2ccccc2n1CCNC(=O)C(C)Oc1ccccc1 (configuration not stated) 11.1%
Cc1ccc(CCNC(=O)CCS(=O)(=O)c2ccc(Br)cc2)cc1 6.77%
Cc1cc2ccccc2n1CCNC(=O)c1cccs1 21.4%
O=C(O)C1CC(=O)N(c2ccc3c(c2)OCCO3)C1 (configuration not stated) 13.3%
COC(=O)c1ccccc1NC(=O)CCS(=O)(=O)c1ccc(Br)s1 8.03%
